Assay results reported in PubChem BioAssay (NCATS).
Several values for one entry are separate records, joined by “and”; a condition that tells them apart may be missing. Equal values may be shown once. Records with an inconclusive call do not appear. Activity calls are given as the source filed them. Unless noted, calls come from the whole dose curve; as a rule, active = well fitted curve in the direction sought with a large enough effect; inconclusive = small, poorly fitted or top-dose-only effect, or another doubt; inactive = no such curve, though single readings can be large; an effect the other way counts as inactive or inconclusive.

Assays:
[1] = tested on: MKL-2; assay: qHTS assay to identify novel small-molecules to repurpose for Merkel cell carcinoma treatment (AID 1296009); details: MCC and control cell lines, CellTiter-Glo viability, 72 h; series mostly up to 46 µM; note: nearly all actives have a fitted effect of over 60% in size
Method in brief: (§1)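 Dose-response viability screen; 72 hr exposure at 37 degree celsius; CellTiter-Glo added, 10 min room temperature, luminescence read; RLUs scaled between no-cell and DMSO wells.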

[2] = tested on: NIH3T3; assay: as above; details: MCC and control cell lines, CellTiter-Glo viability, 72 h; at 44.8 µM (top of the series) unless noted
Method in brief: as §1

[3] = tested on: UISO; assay: as above; details: MCC and control cell lines, CellTiter-Glo viability, 72 h; series mostly up to 46 µM
Method in brief: as §1

[4] = tested on: WaGa; assay: as above; details: MCC and control cell lines, CellTiter-Glo viability, 72 h; series mostly up to 46 µM
Method in brief: as §1

[5] = tested on: C33A; assay: Primary qHTS to identify gynecologic anti-cancer compounds using libraries of approved drugs and bioactive compounds (AID 1345084); details: Gynecologic cancer cell panel viability, ATPlite luminescence, 48 h; series mostly up to 57.5 µM; note: % is set by controls: 0 for no effect and ±100 for the full control effect; nearly all actives have a fitted effect of over 55% in size
Method in brief: (§2)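 48 h compound exposure at 37 C, 5% CO2; five-point qHTS. ATPlite luminescence readout of cell ATP.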

[6] = tested on: CAOV3; assay: as above; details: Gynecologic cancer cell panel viability, ATPlite luminescence, 48 h; series mostly up to 57.5 µM
Method in brief: as §2

[7] = tested on: CASKI; assay: as above; details: Gynecologic cancer cell panel viability, ATPlite luminescence, 48 h; series mostly up to 57.5 µM
Method in brief: as §2

[8] = tested on: Es-2; assay: as above; details: Gynecologic cancer cell panel viability, ATPlite luminescence, 48 h; series mostly up to 57.5 µM
Method in brief: as §2

[9] = tested on: HeLa; assay: as above; details: Gynecologic cancer cell panel viability, ATPlite luminescence, 48 h; series mostly up to 57.5 µM
Method in brief: as §2

[10] = tested on: Hek293T; assay: as above; details: Gynecologic cancer cell panel viability, ATPlite luminescence, 48 h, control line for the selectivity index; series mostly up to 57.5 µM
Method in brief: as §2

[11] = tested on: JEG-3; assay: as above; details: Gynecologic cancer cell panel viability, ATPlite luminescence, 48 h; series mostly up to 57.5 µM
Method in brief: as §2

[12] = tested on: OV90; assay: as above; details: Gynecologic cancer cell panel viability, ATPlite luminescence, 48 h; series mostly up to 57.5 µM
Method in brief: as §2

[13] = tested on: PA-1; assay: as above; details: Gynecologic cancer cell panel viability, ATPlite luminescence, 48 h; series mostly up to 57.5 µM
Method in brief: as §2

[14] = tested on: Tov-21-G; assay: as above; details: Gynecologic cancer cell panel viability, ATPlite luminescence, 48 h; series mostly up to 57.5 µM
Method in brief: as §2

[15] = tested on: Tov112D; assay: as above; details: Gynecologic cancer cell panel viability, ATPlite luminescence, 48 h; series mostly up to 57.5 µM
Method in brief: as §2

[16] = tested on: astro; assay: Drug repurposing screens with cells derived from glioblastoma tumor samples (AID 1345199); details: viability, ATP luminescence, 48 h; series mostly up to 45.9 µM; note: % is set by controls: 0 for no effect and ±100 for the full control effect; nearly all actives have a fitted effect of over 40% in size
Method in brief: (§3)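 Primary testing used CD133+ neurospheres from four GBM patients, seven concentrations, 48 h exposure and ATP-based viability; confirmation added three slower-growing patient lines.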

[17] = molecular target: Nuclear receptor subfamily 1 group I member 2 (Rattus norvegicus) (UniProt Q9R1A7); assay: qHTS assay for small molecule activators of the rat pregnane X receptor (rPXR) signaling pathway (AID 651751; call rule not given here; note: 0% is about no effect); details: rPXR reporter cells, luciferase (One-Glo), 24 h
Nuclear receptor subfamily 1 group I member 2 (Rattus norvegicus), sequence (Q9R1A7 whole entry, looked up): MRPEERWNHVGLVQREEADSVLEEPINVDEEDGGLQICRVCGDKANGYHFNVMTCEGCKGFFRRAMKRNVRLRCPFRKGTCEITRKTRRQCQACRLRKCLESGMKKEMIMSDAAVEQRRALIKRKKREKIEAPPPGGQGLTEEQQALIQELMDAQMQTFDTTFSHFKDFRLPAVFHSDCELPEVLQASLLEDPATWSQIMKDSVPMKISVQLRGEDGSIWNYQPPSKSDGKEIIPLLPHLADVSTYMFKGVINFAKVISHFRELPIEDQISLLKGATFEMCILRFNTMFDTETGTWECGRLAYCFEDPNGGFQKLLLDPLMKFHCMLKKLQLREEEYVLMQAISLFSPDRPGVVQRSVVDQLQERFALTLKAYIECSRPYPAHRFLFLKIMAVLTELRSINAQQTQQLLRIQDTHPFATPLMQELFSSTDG

[18] = tested on: SKOV3; assay: Primary qHTS to identify gynecologic anti-cancer compounds using libraries of approved drugs and bioactive compounds (AID 1345084); details: Gynecologic cancer cell panel viability, ATPlite luminescence, 48 h; series mostly up to 57.5 µM; note: % is set by controls: 0 for no effect and ±100 for the full control effect; nearly all actives have a fitted effect of over 55% in size
Method in brief: as §2

[19] = Drug repurposing screens with cells derived from glioblastoma tumor samples (AID 1345199); details: GBM patient neurospheres viability, ATP luminescence, 48 h; note: % is set by controls: 0 for no effect and ±100 for the full control effect; nearly all actives have a fitted effect of over 40% in size
Method in brief: as §3

[20] = at 45.9 µM (top of the series), tumour line B
[21] = at 45.9 µM (top of the series), tumour line D
[22] = at 46 µM (top of the series), tumour line A
[23] = at 46.1 µM (top of the series), tumour line C
[24] = at 20 µM (top of the series), tumour line C
[25] = at 21.2 µM (top of the series), tumour line B
[26] = at 21.2 µM (top of the series), tumour line D
[27] = at 21.3 µM (top of the series), tumour line A

CCOC(=O)c1ccc(O)cc1
inactive: Potency [1] | outcome [2] | Potency [3] | Potency [4] | Potency [5] | Potency [6] | Potency [7] | Potency [8] | Potency [9] | Potency [10] | Potency [11] | Potency [12] | Potency [13] | Potency [14] | Potency [15] | Potency [16] | max response [17] 1.86%

CC1CC(OC(=O)C(O)c2ccccc2)CC(C)(C)N1C (configuration not stated)
inactive: Potency [1] | outcome [2] | Potency [3] | Potency [4] | Potency [5] | Potency [6] | Potency [7] | Potency [8] | Potency [9] | Potency [10] | Potency [11] | Potency [12] | Potency [13] | Potency [18] | Potency [14] | Potency [15] | Potency [16]

O=C1N=C(O)CN1/N=C/c1ccc(-c2ccc([N+](=O)[O-])cc2)o1
inactive: Potency [1] | Potency [3] | Potency [4] | Potency [5] | Potency [6] | Potency [7] | Potency [8] | Potency [9] | Potency [10] | Potency [11] | Potency [12] | Potency [13] | Potency [18] | Potency [14] | Potency [15] | activity, negative = cell killing [19, 20] -7.61% | activity, negative = cell killing [19, 21] 2.91% | activity, negative = cell killing [19, 22] -22.1% | activity, negative = cell killing [19, 23] -1.99% | Potency [16]

NS(=O)(=O)c1cc2c(cc1C(F)(F)F)NC(Cc1ccccc1)NS2(=O)=O (configuration not stated)
inactive: Potency [1] | outcome [2] | Potency [3] | Potency [4] | Potency [5] | Potency [7] | Potency [8] | Potency [9] | Potency [10] | Potency [11] | Potency [13] | Potency [18] | Potency [14] | Potency [15] | activity, negative = cell killing [19, 24] -4.97% | activity, negative = cell killing [19, 25] -2.05% | activity, negative = cell killing [19, 26] -0.808% | activity, negative = cell killing [19, 27] -15.9% | Potency [16]

O=C1NS(=O)(=O)c2ccccc21
inactive: Potency [1] | Potency [3] | Potency [4] | Potency [5] | Potency [6] | Potency [7] | Potency [8] | Potency [9] | Potency [10] | Potency [11] | Potency [12] | Potency [13] | Potency [18] | Potency [14] | Potency [15] | activity, negative = cell killing [19, 20] -3.37% | activity, negative = cell killing [19, 21] -3.92% | activity, negative = cell killing [19, 22] -6.92% | activity, negative = cell killing [19, 23] -6.41% | Potency [16] | max response [17] -2.55%

COc1ccc2c(c1)C(=O)N(CCc1ccc(S(=O)(=O)NC(=O)NC3CCCCC3)cc1)C(=O)C2(C)C
inactive: Potency [1] | Potency [3] | Potency [4] | Potency [5] | Potency [6] | Potency [7] | Potency [8] | Potency [9] | Potency [10] | Potency [11] | Potency [12] | Potency [13] | Potency [18] | Potency [14] | Potency [15] | activity, negative = cell killing [19, 24] -4.28% | activity, negative = cell killing [19, 25] -10.5% | activity, negative = cell killing [19, 26] -7.62% | Potency [16]

Nc1ccc(S(=O)(=O)NC(=O)c2ccccc2)cc1
inactive: Potency [1] | Potency [3] | Potency [4] | Potency [5] | Potency [6] | Potency [7] | Potency [8] | Potency [9] | Potency [10] | Potency [11] | Potency [12] | Potency [13] | Potency [18] | Potency [14] | Potency [15] | activity, negative = cell killing [19, 24] -23.5% | activity, negative = cell killing [19, 25] -10.1% | activity, negative = cell killing [19, 26] -27.1% | activity, negative = cell killing [19, 27] -8.76% | Potency [16]

C[C@H](N)[C@H](O)c1cccc(O)c1
inactive: Potency [1] | Potency [3] | Potency [4] | Potency [5] | Potency [6] | Potency [7] | Potency [8] | Potency [9] | Potency [10] | Potency [11] | Potency [12] | Potency [13] | Potency [18] | Potency [14] | Potency [15] | activity, negative = cell killing [19, 24] -4.02% | activity, negative = cell killing [19, 25] -13% | activity, negative = cell killing [19, 26] -3.31% | activity, negative = cell killing [19, 27] -12.7% | Potency [16]

O=C1O[C@H](CO)[C@@H](O)[C@H](O)[C@H]1O
inactive: Potency [1] | Potency [3] | Potency [4] | Potency [5] | Potency [6] | Potency [7] | Potency [8] | Potency [9] | Potency [10] | Potency [11] | Potency [12] | Potency [13] | Potency [18] | Potency [14] | Potency [15] | activity, negative = cell killing [19, 20] -6.95% | activity, negative = cell killing [19, 21] 6.72% | activity, negative = cell killing [19, 23] 0.13% | Potency [16]

CCCCOC(=O)c1ccc(O)cc1
inactive: Potency [1] | Potency [3] | Potency [4] | Potency [5] | Potency [6] | Potency [7] | Potency [8] | Potency [9] | Potency [10] | Potency [11] | Potency [12] | Potency [13] | Potency [18] | Potency [14] | Potency [15] | activity, negative = cell killing [19, 20] -17.3% | activity, negative = cell killing [19, 21] -11.1% | activity, negative = cell killing [19, 23] 26.3% | Potency [16] | max response [17] -8.55% and 2.81%

Cc1cc2c(cc1S(N)(=O)=O)S(=O)(=O)CCC2
inactive: Potency [1] | Potency [3] | Potency [4] | Potency [5] | Potency [6] | Potency [7] | Potency [8] | Potency [9] | Potency [10] | Potency [11] | Potency [12] | Potency [13] | Potency [18] | Potency [14] | Potency [15] | activity, negative = cell killing [19, 24] 4.86% | activity, negative = cell killing [19, 25] -8.12% | activity, negative = cell killing [19, 26] 3.88% | activity, negative = cell killing [19, 27] -0.554% | Potency [16]

N[C@H](C(=O)O)c1ccc(O)cc1
inactive: Potency [1] | Potency [3] | Potency [4] | Potency [5] | Potency [6] | Potency [7] | Potency [8] | Potency [9] | Potency [10] | Potency [11] | Potency [12] | Potency [13] | Potency [18] | Potency [14] | Potency [15] | activity, negative = cell killing [19, 20] -10.5% | activity, negative = cell killing [19, 21] -7.17% | activity, negative = cell killing [19, 22] -28.4% | activity, negative = cell killing [19, 23] -10.2% | Potency [16]
